In PubChem BioAssay (NCI) one finds growth data, which are given here for seven compounds.

What all share (assay): NCI-60 one-dose screen, 48 h (100 = growth as untreated, 0 = no growth, -100 = all killed)
What all share (conditions): 10 µM unless noted

Assay [1] has as its system NCI-H23 lung.
In assay [2] the test system is NCI-H226 lung.
In assay [3] the test system is NCI-H322M lung.
In assay [4] the test system is HOP-62 NSCLC.
Assay [5] relates to NCI-H460 lung.
In assay [6] the test system is HOP-92 NSCLC.
Assay [7] deals with NCI-H522 lung.
Assay [8] has as its system A549/ATCC NSCLC.
Assay [9] relates to 786-0 renal.
The test system of assay [10] is COLO 205 colon.
Assay [11] deals with DU-145 prostate.
Assay [12] deals with K-562 leukemia.
Assay [13] relates to MALME-3M melanoma.
Assay [14] relates to MDA-MB-231 breast.
The test system of assay [15] is RXF 393 renal.
Assay [16] concerns SF-268 CNS.
In assay [17] the test system is SF-295 CNS.
Assay [18] deals with SF-539 CNS.
The test system of assay [19] is UACC-257 melanoma.
The subject of assay [20] is M14 melanoma.

The panel holds about 83,000 compounds, 20% with a hit somewhere; the sample as a whole holds those more often.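 In brief: 96-well plates, 48 h treatment, single concentration, percent growth endpoint.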 Values without a mark were called inactive. The source made the active and inactive calls. Rule for the calls: active = growth percent below 10; inactive = the rest.

Regarding `CCCCCN1C=C/C(=C\C(=O)N(C)c2cccc3ccccc23)c2ccccc21`, the growth in assay [1] was 81.4%; in assay [2], 101%; in assay [3], 97.7%; in assay [4], 102%; in assay [5], 105%; in [6], 92.6%. The growth in assay [7] was 83.1%; in [8], 102%; in assay [9] it was 96.8%; in assay [10], 109%; in [11], 104%; in [12] it was 77.4%. In addition, the growth in assay [13] was 94%; in assay [14] it was 106%; in [15] it was 107%; in assay [16], 95.3%; in assay [17], 97.7%; in assay [18], 105%. Besides, the figures for the growth in assay [19] and in assay [20] were 106% and 102%, respectively.
As to `Nc1ccccc1NC(=O)c1ccc(CN2CCC/C(=C\c3cccc(Cl)c3)C2=O)cc1`, the growth in [1] is 21.1%; in assay [2] it was 40%; in assay [3], 40.8%; in assay [4], 19%; in [5] it was 7.66% (active); in assay [6] it was 44.1%. Further, the growth in assay [7] is -32% (active); in assay [8], 33%; in [9], 14.2%; in [10], -51.8% (active); in assay [11] it was 8.37% (active); in [12], 4.21% (active). Also, the growth was 63.7% in [13]; -2.78% (active) in [14]; 20.6% in assay [15]; 3.92% (active) in assay [16]; 25.5% in assay [17]; 5.47% (active) in assay [18]. The growth in [19] was 37.7%; in [20] it was 24%.
For `C=C(C)[C@@H]1CC[C@]2(C(=O)NCC(=O)OC)CC[C@]3(C)[C@H](CC[C@@H]4[C@@]5(C)Cc6c([nH]c7ccccc67)C(C)(C)[C@@H]5CC[C@]43C)[C@@H]12`, the growth in assay [1] is 68.6%; in assay [2], 63.5%; in assay [3] it was 85.8%; in [4], 82.8%; in assay [5], 74.6%; in assay [6], 91.1%. Also, the growth in assay [7] was 60.5%; in [8] it was 60.7%; in [9] it was 75%; in assay [10], 86.1%; in [11], 83.8%; in [12], 44.9%. Further, the growth in [13] was 93.9%; in [14], 82.2%; in assay [15], 76%; in [16], 74.7%; in assay [17] it was 76.7%; in assay [18], 85.1%. For the same compound, the growth in [19] is 75.7%; in [20], 89.5%.
`O=C(c1ccccc1)N1N=C(c2ccc(-n3ccc(C(F)(F)F)n3)cc2)CC1c1ccc[nH]1` (stereo not given): the growth is 96.4% in [1]; 95.1% in assay [2]; 80.6% in assay [3]; 105% in assay [4]; 100% in [5]; 113% in [6]. In addition, the growth was 76.5% in assay [7]; 82% in [8]; 87.3% in assay [9]; 101% in assay [10]; 104% in [11]; 65.1% in [12]. For the same compound, the growth in [13] is 93.6%; in assay [14] it was 97.6%; in assay [15], 97.1%; in assay [16] it was 98.6%; in assay [17], 97.1%; in assay [18], 92.6%. Besides, the values for the growth in assay [19] and in assay [20] were 90.1% and 79%, respectively.
Take `COc1ccc(CC(C)=C(c2ccc(OCCN(C)C)cc2)c2ccc(OCCN(C)C)cc2)cc1`: the growth in [1] was 89.3%; in [2] it was 88.9%; in assay [3], 85.8%; in assay [4] it was 82.6%; in assay [5], 79.6%; in assay [6], 37.1%. For the same compound, the growth in assay [7] is 79.5%; in assay [8] it was 77.1%; in assay [9], 68.1%; in assay [10], 67.3%; in assay [11], 83.1%; in assay [12], -28.1% (active). In addition, the growth in assay [13] is 96%; in assay [14], 39%; in assay [15] it was 74.2%; in [16], 82.7%; in assay [17], 67.3%; in assay [18], 81.7%. Besides, the growth is 92.7% in [19] and -39.7% (active) in assay [20].
With `O=S(=O)(NCCCNc1nccc(-c2c(-c3cccc(O)c3)nc3occn23)n1)c1ccc(Br)cc1`, the growth in [1] was 101%; in [2] it was 103%; in assay [3], 113%; in [4] it was 124%; in [5], 97.1%; in assay [6], 108%. In addition, the growth is 94.3% in assay [7]; 98.2% in [8]; 106% in assay [9]; 31.9% in [10]; 97% in assay [11]; 67.3% in assay [12]. The growth is 11.5% in assay [13]; 64.3% in assay [14]; 82.6% in assay [15]; 97.1% in assay [16]; 111% in assay [17]; 110% in [18]. The results for the growth in assay [19] and in assay [20] were 18.4% and 29%, respectively.
Regarding `CCOC(=O)c1c(C)nc2c(c1N)C(=O)C(=O)N2Cc1ccc(C(F)(F)F)cc1`, the growth is 69.8% in [1]; 73.2% in assay [2]; 97.3% in assay [3]; 60.5% in assay [4]; 93.7% in [5]; 50.3% in [6]. Further, the growth in assay [7] is 31%; in assay [8], 84.3%; in [9], 33.9%; in [10] it was 101%; in assay [11], 84.5%; in assay [12], 36.2%. The growth was 59.3% in assay [13]; 75.6% in assay [14]; 58.7% in [15]; 59.7% in assay [16]; 81% in assay [17]; 52.6% in assay [18]. Also, the growth in assay [19] is 74.2%; in assay [20] it was 53%.
